Screening data deposited in PubChem by National Center for Advancing Translational Sciences (NCATS).
Shown are actives, neighbours in structure and some others; about 8.9% of the full set was active somewhere.
MCF10A rerep: A quantitative high throughput screen for small molecules that induce DNA re-replication in MCF 10a normal breast cells; MCF 10A DNA re-replication, Hoechst nuclear intensity, 48 h; Potency, µM (series often up to 46.1 µM), usual class: activators; 2.9% of 350,000 active; AID 624296, 2012; also: nearly all actives have a fitted effect of over 50% in size
KB-3-1 cytotox: qHTS assay for MDR1-selective chemotherapeutics: Primary screen using the parental adenocarcinoma cell KB-3-1; AID 1347075, 2019; 1.4% of 400,000 active; Potency, µM (doses to about 46.1 µM), usual class: cytotoxic; KB-3-1 viability, CellTiter-Glo ATP luminescence, 72 h; also: nearly all actives have a fitted effect of over 60% in size
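Viability of parental KB-3-1 cells, measured by CellTiter-Glo luminescence, followed a 72 h incubation at 37 °C with pinned compounds in phenol-red-free DMEM containing 10% FBS.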
DRD3 antagonist: qHTS of D3 Dopamine Receptor Antagonist: qHTS. D(3) dopamine receptor (Homo sapiens), P35462. D3R cells, DiscoveRx beta-arrestin luminescence, antagonist mode; active compounds read low. max response, negative = inhibition, %. 2.5% of 360,000 active; in the data active = max response below about -50%; inconclusive = no clear call, values can overlap the other calls
Target sequence (P35462 whole entry, looked up): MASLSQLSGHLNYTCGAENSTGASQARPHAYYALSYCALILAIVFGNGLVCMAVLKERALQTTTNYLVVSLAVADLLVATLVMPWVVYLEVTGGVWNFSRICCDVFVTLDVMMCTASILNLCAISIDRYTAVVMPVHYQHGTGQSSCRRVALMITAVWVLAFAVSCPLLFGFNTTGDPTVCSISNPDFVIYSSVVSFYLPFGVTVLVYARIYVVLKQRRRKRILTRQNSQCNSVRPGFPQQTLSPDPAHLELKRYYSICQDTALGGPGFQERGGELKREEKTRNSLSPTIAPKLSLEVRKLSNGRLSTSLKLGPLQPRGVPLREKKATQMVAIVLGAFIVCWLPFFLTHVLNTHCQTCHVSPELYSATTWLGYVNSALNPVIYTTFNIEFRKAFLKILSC
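Cells expressing the human receptor were seeded at 1500 cells/well, incubated overnight at 37 degrees C in 5% CO2, then exposed to library compounds with dopamine controls for 90 minutes at 37 degrees C before luminescent detection.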
SW480 rereplic: A quantitative high throughput screen for small molecules that induce DNA re-replication in SW480 colon adenocarcinoma cells; 1.8% of 340,000 active; SW480 DNA re-replication, Hoechst DNA content imaging, 48 h; Potency, µM (series often up to 46.1 µM), hits mostly activators; also: nearly all actives have a fitted effect of over 55% in size
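Image-based DNA-content assay: after two days of treatment, nuclei were labelled with the DNA dye Hoechst and imaged, and hits were compounds raising the count of nuclei showing high fluorescence intensity.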
KB-V1 cytotox: qHTS assay for MDR1-selective chemotherapeutics: Primary screen using the drug-selected MDR subline cells KB-V1. KB-V1 MDR cells viability, CellTiter-Glo, 72 h. Potency, µM (top dose mostly 46.1 µM), hits mostly cytotoxic. 3.4% of 400,000 active. AID 1347076, 2019; also: nearly all actives have a fitted effect of over 60% in size
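Drug-selected KB-V1 cells, grown in DMEM lacking phenol red with 10% FBS, receive compound titrations; after three days at 37 degrees C, surviving cell ATP is quantified by CellTiter-Glo luminescence and responses normalized and curve-fitted.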
DRD3 agonist: qHTS of D3 Dopamine Receptor Agonist: qHTS | D3R DiscoveRx beta-arrestin cells, luminescence, 90 min | max activation, % | 0.58% of 410,000 active | AID 652048, 2013; in the data active = max activation above about 30%
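Agonist-mode cell screen: cells plated at 1500/well and incubated overnight at 37 °C, then exposed to library compounds for 90 min at 37 °C. Detection reagent was added for 30–60 min at room temperature, and luminescence was read.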
Of the large screens only hits and unclear results are named; the others gave an inactive call. Unless noted, calls follow the shape of the dose curve; as a rule, active = well fitted curve in the direction sought with a large enough effect; inconclusive = small, poorly fitted or top-dose-only effect, or another doubt; inactive = no such curve, though single readings can be large; an effect the other way counts as inactive or inconclusive.

COc1cc2c(c(OC)c1OC)-c1ccc(O)c(=O)cc1C(NC(C)=O)CC2 (configuration not stated)	MCF10A rerep inconclusive, KB-3-1 cytotox 0.0082µM, SW480 rereplic inconclusive, KB-V1 cytotox inconclusive
O=C1NCN(c2ccccc2)C12CCN(C(c1cccc3ccccc13)c1nnnn1C1CCCC1)CC2 (configuration not stated)	KB-3-1 cytotox inconclusive, KB-V1 cytotox inconclusive (no result: MCF10A rerep, SW480 rereplic)
O=C(NCCN1CCC(n2c(=O)[nH]c3ccccc32)CC1)c1ccc2ccccc2c1	KB-3-1 cytotox inconclusive, DRD3 antagonist -55, KB-V1 cytotox inconclusive (no result: MCF10A rerep, SW480 rereplic)
COc1ccc(OC)c(CC(C)N)c1 (configuration not stated)	none (no result: MCF10A rerep, KB-3-1 cytotox, DRD3 antagonist, SW480 rereplic, KB-V1 cytotox)
COc1cc(O)cc2c1C(=O)O[C@@H](C)CCCC(=O)CCCCC2	none
FC(F)OC(F)(F)C(F)Cl (configuration not stated)	none (no result: KB-3-1 cytotox, DRD3 antagonist, KB-V1 cytotox)
Cc1ccc(CN2Cc3ccc(Br)cc3-n3nncc3C2)cc1	DRD3 antagonist -55 (no result: MCF10A rerep, SW480 rereplic)
CN(C)C(=O)Oc1c(Cl)cc(Cl)c2cccnc12	none
Cc1ccc(CN2CCN(Cc3ccccc3)CC2)cc1	DRD3 antagonist inconclusive
COC(=O)c1ccc(CSc2nc3c(cnn3-c3ccc(C)cc3)c(=O)[nH]2)o1	MCF10A rerep inconclusive, KB-V1 cytotox inconclusive, DRD3 agonist 35
CCN(CC(=O)Nc1ccccc1C(F)(F)F)C(=O)Cn1c(=O)cnc2ccccc21	none
CCOC(=O)[C@]12Cc3ccccc3[C@H]1N(Cc1ccccc1)C(=O)c1cc(F)c(F)cc12	KB-3-1 cytotox 23µM, KB-V1 cytotox 10µM (no result: MCF10A rerep, SW480 rereplic)
O=C1CC(N2CC=C(c3ccccc3)CC2)C(=O)N1c1ccc(F)cc1 (configuration not stated)	none
C[C@H]1C/C=C/[C@H]2[C@H](O)[C@H](C)[C@@](C)(O)[C@H]3[C@H](Cc4ccccc4)NC(=O)[C@]32[C@H](O)/C=C/[C@](C)(O)C1	MCF10A rerep inconclusive, SW480 rereplic inconclusive
C[C@H]1CCC[C@H](O)CCCCCc2cc(O)cc(O)c2C(=O)O1	MCF10A rerep inconclusive, KB-3-1 cytotox inconclusive, SW480 rereplic inconclusive, KB-V1 cytotox inconclusive
NC(=Nc1ccccc1)NN=Cc1c[nH]c2ccccc12	KB-3-1 cytotox inconclusive, DRD3 antagonist inconclusive, SW480 rereplic 6.5µM, KB-V1 cytotox 2.6µM
Nc1ccc(C2(c3ccc(N)cc3)c3ccccc3-c3ccccc32)cc1	none
CN(C)C(=O)Oc1ccc[n+](C)c1	none
CN(C)c1ccc(CCN2CCOCC2)cc1	DRD3 antagonist inconclusive
CSc1ccccc1NC(=O)CN(C)CC(=O)c1[nH]c(C)c(C(C)=O)c1C	MCF10A rerep inconclusive, KB-V1 cytotox inconclusive
NC1=C(Br)C(=O)c2ccccc2C1=O	MCF10A rerep inconclusive, KB-3-1 cytotox inconclusive, KB-V1 cytotox 12µM
O=C(N/N=C/c1c(O)n(CCC2=CCCCC2)c(=O)[nH]c1=O)c1ccccc1	DRD3 antagonist -68, SW480 rereplic inconclusive, KB-V1 cytotox inconclusive
CCC(=O)Nc1cc(C(=O)O)ccc1S(=O)(=O)c1ccc(C)cc1	none
C[N+]1(CCF)[C@@H]2CC[C@H]1CC(OC(=O)C(O)(c1ccccc1)c1ccccc1)C2 (some centres not stated)	none (no result: MCF10A rerep, KB-3-1 cytotox, DRD3 antagonist, SW480 rereplic, KB-V1 cytotox)
CC(=O)O[C@@H]1/C=C/[C@](C)(O)C[C@@H](C)C/C=C/[C@H]2[C@H](O)C(C)=C(C)[C@H]3[C@H](Cc4ccccc4)NC(=O)[C@@]123	MCF10A rerep inconclusive, KB-3-1 cytotox inconclusive, SW480 rereplic 18µM
O=C(COc1ccc(Cl)cc1)N1CCN(Cc2ccc([N+](=O)[O-])cc2)CC1	KB-3-1 cytotox inconclusive
N#CC1c2ccccc2C=CN1C(=O)c1ccc(N(CCCl)CCCl)cc1 (configuration not stated)	DRD3 antagonist -81 (no result: MCF10A rerep, SW480 rereplic)
Cc1ccc2cc(C=C(C#N)C#N)c(Cl)nc2c1	MCF10A rerep 7.3µM, KB-3-1 cytotox inconclusive, SW480 rereplic inconclusive, KB-V1 cytotox inconclusive
CN(Cc1cccc(-c2ccncc2)c1)C(=O)Oc1ccccc1Cc1ccccc1	KB-3-1 cytotox 14.6µM, KB-V1 cytotox inconclusive (no result: MCF10A rerep, SW480 rereplic)
